Data on 13 compounds can be found in PubChem BioAssay (Tox21).

Where “and” joins values, the source holds several entries; their conditions need not be identical. Equal entries are not always repeated. Results filed as inconclusive are left out. The source holds several records for some structures; these can differ, active in one and inactive in another. Calls of active or inactive are those of the source. The call rests on the fitted dose curve; in most records, active means well fitted inhibition curve with a large enough effect in the repeat runs; inconclusive means weak or mixed curves; inactive means no such curve, though single readings can be large or run the other way.
Potency means the concentration at half of the fitted maximal effect.

In this assay the target is Cytochrome P450 2C19 (Homo sapiens) (UniProt P33261). Put plainly: Cytochrome P450 Family 2 Subfamily C Member 19 (CYP2C19) small molecule antagonists: luciferase reporter qHTS assay (AID 1671197). Further: nearly all actives have a fitted effect of over 65% in size. To be noted: P450-Glo CYP2C19 enzyme, luciferin luminescence, 1 h; series mostly up to 115 µM. In outline: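 Light output is proportional to CYP2C19 activity: proluciferin substrate is converted to luciferin, then detected by a luciferin detection reagent that also stops the 1 h, 37C NADPH-driven reaction. Ketoconazole serves as positive control.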
Sequence of Cytochrome P450 2C19 (Homo sapiens) (P33261 whole entry, looked up): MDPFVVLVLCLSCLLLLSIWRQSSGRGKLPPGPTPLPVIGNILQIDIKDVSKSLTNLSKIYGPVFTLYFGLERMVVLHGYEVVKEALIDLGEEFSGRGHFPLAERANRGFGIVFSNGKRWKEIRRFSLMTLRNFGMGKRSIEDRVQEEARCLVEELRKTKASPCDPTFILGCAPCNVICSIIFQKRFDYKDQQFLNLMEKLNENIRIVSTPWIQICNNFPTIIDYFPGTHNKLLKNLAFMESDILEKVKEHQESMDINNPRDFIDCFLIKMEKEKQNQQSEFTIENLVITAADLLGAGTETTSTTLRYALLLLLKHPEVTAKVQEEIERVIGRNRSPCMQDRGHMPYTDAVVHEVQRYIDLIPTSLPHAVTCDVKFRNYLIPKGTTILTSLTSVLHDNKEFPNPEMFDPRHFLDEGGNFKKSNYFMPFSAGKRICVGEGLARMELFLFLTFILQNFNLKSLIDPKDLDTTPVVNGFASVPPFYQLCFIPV
In general terms: In a reporter assay the amount or activity of a reporter protein is the signal.
As for `CCCOCCO`, the Potency entry is “inactive”.

With `CC(=O)Oc1ccc(C(c2ccc(OC(C)=O)cc2)c2ccccn2)cc1`, the Potency was 7.92 µM (active) and 24.5 µM (active).

For the compound `COc1ccc2nc(N)sc2c1`, the Potency is 39.9 µM (active) and 71 µM (active).

On to `COCCOCCOCCO`, for which the Potency entry is “inactive”.

Turning to `CC1(C)NC(=O)N(c2ccc([N+](=O)[O-])c(C(F)(F)F)c2)C1=O`, the Potency is 2.52 µM (active) and 1.38 µM (active).

On to `CC1(C)O[C@@H]2C[C@H]3[C@@H]4C[C@H](F)C5=CC(=O)C=C[C@]5(C)[C@@]4(F)[C@@H](O)C[C@]3(C)[C@]2(C(=O)CO)O1`, for which the Potency entry is “inactive”.

Turning to `Cc1ccc([N+](=O)[O-])c(C)c1`, the Potency is 8.94 µM (active) and inactive.

`C/C=C/C(=O)N(CC)c1ccccc1C`: the Potency was 44.8 µM (active) and 17.4 µM (active).

On to `O=C1CCc2ccccc2O1`, for which the Potency is 31.9 µM (active) and inactive.

`OC[C@H]1O[C@@H]2O[C@H]3[C@H](O)[C@@H](O)[C@@H](O[C@H]4[C@H](O)[C@@H](O)[C@@H](O[C@H]5[C@H](O)[C@@H](O)[C@@H](O[C@H]6[C@H](O)[C@@H](O)[C@@H](O[C@H]7[C@H](O)[C@@H](O)[C@@H](O[C@H]1[C@H](O)[C@H]2O)O[C@@H]7CO)O[C@@H]6CO)O[C@@H]5CO)O[C@@H]4CO)O[C@@H]3CO`: the Potency result is “inactive”.

As for `Brc1nc2ccccc2s1`, the Potency was 35.5 µM (active) and inactive.

In the case of `IC(I)I`, the Potency was 39.9 µM (active) and 89.4 µM (active).

As to `Nc1ccc2c(c1)C(=O)c1ccccc1C2=O`, the Potency was 8.78 µM (active) and 35.6 µM (active).
